Results filed as inconclusive are left out. Active and inactive are the calls of the source. The calls were made as follows, unless noted: active = hit-call score of the fitted dose curve at least 0.9, where 1 is the maximum; inactive = score below 0.9.
Legend:
[1] = ATG_Sox_CIS: Attagene CIS-FACTORIAL HepG2 Assay for human SRY-box transcription factor (SOX) (AID 2282960); conditions: HepG2 Attagene cis-factorial SOX reporter, mRNA; actives raise or lower the signal
How it was run: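 HepG2, cis reporter units, 24 h exposure. Reporter mRNA: RT-PCR → FAM labelling → HpaI → CE fluorescence. Bidirectional fit vs DMSO.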

[2] = target: Transcription factor Sp1 (Homo sapiens) (UniProt P08047); test: ATG_Sp1_CIS: Attagene CIS-FACTORIAL HepG2 Assay for human Specificity Protein 1 (Sp1) (AID 2282961); conditions: HepG2 Sp1 cis-reporter transcription, actives raise or lower the signal
How it was run: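 Liver-derived HepG2 cells, cis-element reporter library, 24 h treatment; RNA isolated, cDNA amplified with reporter-specific primers, FAM-labeled fragments sized on capillary analyzer. DMSO baseline, bidirectional curve fit.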

[3] = ATG_SREBP_CIS: Attagene CIS-FACTORIAL HepG2 Assay for human Sterol Regulatory Element Binding (SREBP) (AID 2282962); conditions: HepG2 Attagene cis-factorial SREBP reporter, mRNA; actives raise or lower the signal
How it was run: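 mRNA induction of transfected cis-promoter reporters in HepG2 cells, 24 h post-dose. Detection: RT-PCR with 6-FAM-labelled products, HpaI digest, capillary electrophoresis. DMSO served as negative control and baseline.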

[4] = target: Signal transducer and activator of transcription 3 (Homo sapiens) (UniProt P40763); test: ATG_STAT3_CIS: Attagene CIS-FACTORIAL HepG2 Assay for human Signal Transducer and Activator of Transcription 3 (STAT3) (AID 2282963); conditions: HepG2, Attagene cis-factorial STAT3 reporter transcription; actives raise or lower the signal
How it was run: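 HepG2 cells transiently transfected with multiple cis-element-driven reporter units report endogenous transcription factor activity. After 24 h compound exposure, reporter mRNA is measured by RT-PCR, 6-FAM labelling, HpaI digestion and capillary electrophoresis. Fitted bidirectionally versus DMSO.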

[5] = ATG_TA_CIS: Attagene CIS-FACTORIAL HepG2 Assay for human TA Basal Promoter (AID 2282964); conditions: HepG2 Attagene CIS-factorial TA basal promoter reporter; actives raise or lower the signal
How it was run: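 Fluorescence from labelled RT-PCR reporter fragments, separated by capillary electrophoresis, gives the signal. Cells: HepG2 transiently carrying multiple reporter units, 24 h chemical dosing. Gain or loss relative to DMSO.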

[6] = ATG_TCF_b_cat_CIS: Attagene CIS-FACTORIAL HepG2 Assay for human T-Cell-Factor with beta-catenin (TCF/b-cat) (AID 2282965); conditions: HepG2 TCF/beta-catenin cis-reporter transcription, actives raise or lower the signal
How it was run: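 HepG2, transient MRTU transfection, cis-element-driven reporters (endogenous TFs). 24 h compound exposure. Readout: reporter mRNA by RT-PCR + 6-FAM primer extension, HpaI digest, capillary electrophoresis. Gain/loss fit vs DMSO baseline.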

[7] = ATG_TAL_CIS: Attagene CIS-FACTORIAL HepG2 Assay for human TAL Basal Promoter (AID 2282966); conditions: HepG2 Attagene cis-factorial TAL promoter reporter; actives raise or lower the signal;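 also: background control endpoint measuring basal TAL promoter reporter mRNA not a specific factor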
How it was run: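 Steps: transfect HepG2 with multiple reporter transcription units; dose 24 h; isolate RNA, reverse-transcribe, PCR-amplify, label with 6-FAM, digest with HpaI; resolve by capillary electrophoresis. Bidirectional fitting against DMSO baseline.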

[8] = ATG_TGFb_CIS: Attagene CIS-FACTORIAL HepG2 Assay for human Transforming Growth Factor (TGF) (AID 2282967); conditions: HepG2 Attagene CIS TGFb reporter, mRNA transcription; actives raise or lower the signal
How it was run: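 Bidirectional fitting relative to DMSO gave the endpoint. Underlying data: reporter mRNA from HepG2 cells carrying transiently transfected cis-regulated reporter constructs, harvested 24 h after dosing and analyzed by RT-PCR and capillary electrophoresis.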

[9] = ATG_VDRE_CIS: Attagene CIS-FACTORIAL HepG2 Assay for human Vitamin D Receptor Element (VDRE) (AID 2282968); conditions: HepG2 VDRE cis-reporter transcription, actives raise or lower the signal
How it was run: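 Transiently transfected HepG2 cells carrying cis-regulated reporter transcription units were exposed for 24 h. Reporter mRNA was measured by RT-PCR with fluorescent labelling and capillary electrophoresis, and fitted in both directions against DMSO.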

[10] = ATG_M_19_TRANS: Attagene TRANS-FACTORIAL HepG2 Assay for M19 Transcription Factor (Internal Marker) (AID 2282974; active = hit-call score of the fitted dose curve at least 0.9, where 1 is the maximum); conditions: HepG2 Attagene TRANS-FACTORIAL M19 internal marker reporter
How it was run: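 Transfected HepG2 (GAL4-UAS MRTUs), 24 h compound, TriZol RNA, DNase-treated RT, reporter PCR, FAM label, HpaI digest, CE fluorescence; gain vs DMSO.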

[11] = target: Glucocorticoid receptor (Homo sapiens) (UniProt P04150); test: ATG_GR_TRANS: Attagene TRANS-FACTORIAL HepG2 Assay for human Glucocorticoid Receptor (GR) (AID 2282978; active = hit-call score of the fitted dose curve at least 0.9, where 1 is the maximum;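 also: activators score as hits since higher reporter transcript over DMSO is fitted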); conditions: HepG2 Attagene TRANS GR reporter, mRNA transcription
How it was run: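 After 24 h incubation with test chemical, transfected HepG2 cells were lysed for RNA; reporter cDNA was amplified, FAM-labelled, HpaI-digested and sized on a capillary analyser. Signal gain relative to DMSO was scored.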

[12] = target: Bile acid receptor (Homo sapiens) (UniProt Q96RI1); test: ATG_FXR_TRANS: Attagene TRANS-FACTORIAL HepG2 Assay for Farnesoid X Receptor (FXR) (AID 2282979; active = hit-call score of the fitted dose curve at least 0.9, where 1 is the maximum;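 also: hits raise reporter mRNA above DMSO so AC50 marks FXR activation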); conditions: HepG2 Attagene TRANS FXR-GAL4 reporter transcription
How it was run: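 After 24 h chemical treatment of transfected HepG2 cells, GAL4-UAS reporter transcripts driven by an exogenous FXR-GAL4 fusion were measured by RT-PCR and capillary electrophoresis. Increases over DMSO were fitted.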

[13] = target: X-box-binding protein 1 (Homo sapiens) (UniProt P17861); test: ATG_Xbp1_CIS: Attagene CIS-FACTORIAL HepG2 Assay for human X-box Binding Protein 1 (XBP1) (AID 2282972); conditions: HepG2 XBP1 cis-element reporter, Attagene multiplex; actives raise or lower the signal
How it was run: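 Fluorescence-labelled cDNA fragments from reporter transcripts, separated by capillary electrophoresis, give the signal. Source: HepG2 cells transfected with promoter-driven reporter units, harvested 24 h post-dose. DMSO served as reference for bidirectional curve fitting.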

[14] = target: Steroid hormone receptor ERR1 (Homo sapiens) (UniProt P11474); test: ATG_ERRa_TRANS: Attagene TRANS-FACTORIAL HepG2 Assay for human Estrogen-Related Receptor alpha (ERRa) (AID 2282971; active = hit-call score of the fitted dose curve at least 0.9, where 1 is the maximum); conditions: HepG2 Attagene TRANS reporter, ERRa transactivation
How it was run: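 Signal gain relative to DMSO for an ERRa-Gal4 chimeric receptor, read as reporter mRNA by RT-PCR/capillary electrophoresis. Human HepG2 liver cells, transient multiplex reporter transfection, 24 h chemical exposure.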

[15] = ATG_GAL4_TRANS: Attagene TRANS-FACTORIAL HepG2 Assay for GAL4 (Internal Marker) (AID 2282976; active = hit-call score of the fitted dose curve at least 0.9, where 1 is the maximum); conditions: HepG2 Attagene TRANS GAL4 internal marker reporter
How it was run: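 Liver HepG2 line bearing multiplexed GAL4-UAS reporter constructs; 24 h chemical treatment. Transcripts were quantified as fluorescent fragments on capillary electrophoresis after RT-PCR and HpaI cut, with activity fitted upward from DMSO.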

[16] = target: Oxysterols receptor LXR-alpha (Homo sapiens) (UniProt Q13133); test: ATG_LXRa_TRANS: Attagene TRANS-FACTORIAL HepG2 Assay for human Liver X Receptor alpha (LXRa) (AID 2282980; active = hit-call score of the fitted dose curve at least 0.9, where 1 is the maximum); conditions: HepG2 Attagene TRANS reporter, LXRa transactivation
How it was run: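 In this multiplexed TRANS system, compounds act on HepG2 cells carrying GAL4-UAS reporter units and a receptor-GAL4 fusion for 24 h. Induced reporter RNA is amplified, fluorescently labelled and sized by capillary electrophoresis, with DMSO as baseline.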

[17] = target: Estrogen receptor (Homo sapiens) (UniProt P03372); test: ATG_ERa_TRANS: Attagene TRANS-FACTORIAL HepG2 Assay for human Estrogen Receptor alpha (ERa) (AID 2282970; active = hit-call score of the fitted dose curve at least 0.9, where 1 is the maximum); conditions: HepG2 Attagene TRANS ERa GAL4 reporter, mRNA
How it was run: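 Multiplexed cell-based reporter format in HepG2: chimeric ERa-Gal4 protein drives GAL4-UAS reporter transcription. Fluorescent reporter mRNA quantified by capillary electrophoresis 24 hours after dosing; endpoint fitted as signal gain against DMSO.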

[18] = target: Estrogen-related receptor gamma (Homo sapiens) (UniProt P62508); test: ATG_ERRg_TRANS: Attagene TRANS-FACTORIAL HepG2 Assay for human Estrogen-Related Receptor gamma (ERRg) (AID 2282977; active = hit-call score of the fitted dose curve at least 0.9, where 1 is the maximum;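 also: hits increase reporter signal over DMSO so potencies reflect activators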); conditions: HepG2 Attagene TRANS reporter, ERRg transactivation
How it was run: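 HepG2 cells transiently transfected with multiplexed GAL4-UAS reporter units driven by chimeric NR-Gal4 proteins; 24 h exposure. Reporter mRNA quantified by RT-PCR, fluorescent labelling, HpaI digestion and capillary electrophoresis; gain of signal vs DMSO.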

[19] = target: Nuclear receptor subfamily 1 group I member 3 (Homo sapiens) (UniProt Q14994); test: ATG_CAR_TRANS: Attagene TRANS-FACTORIAL HepG2 Assay for human Constitutive Androstane Receptor (CAR) (AID 2282969; active = hit-call score of the fitted dose curve at least 0.9, where 1 is the maximum;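 also: activators raise reporter mRNA above DMSO so AC50 marks induction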); conditions: HepG2 Attagene TRANS-FACTORIAL CAR reporter
How it was run: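 HepG2 cells transiently transfected with GAL4-UAS reporter units; TRANS format reads activity of exogenous chimeric NR-Gal4 protein. After 24 h dosing, reporter mRNA quantified by RT-PCR, 6-FAM labelling and capillary electrophoresis; gain of signal fitted against DMSO.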

Measured: AC50

Sequence of X-box-binding protein 1 (Homo sapiens) (P17861 whole entry, looked up, the tested form may be a part): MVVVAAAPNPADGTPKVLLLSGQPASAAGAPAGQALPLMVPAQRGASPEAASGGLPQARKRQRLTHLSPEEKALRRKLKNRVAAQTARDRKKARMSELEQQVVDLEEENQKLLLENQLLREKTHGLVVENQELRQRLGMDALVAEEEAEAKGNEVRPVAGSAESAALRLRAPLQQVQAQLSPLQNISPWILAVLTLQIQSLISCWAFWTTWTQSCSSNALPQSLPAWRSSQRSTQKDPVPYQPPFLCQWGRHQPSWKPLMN
Sequence of Estrogen receptor (Homo sapiens) (P03372 whole entry, looked up, the tested form may be a part): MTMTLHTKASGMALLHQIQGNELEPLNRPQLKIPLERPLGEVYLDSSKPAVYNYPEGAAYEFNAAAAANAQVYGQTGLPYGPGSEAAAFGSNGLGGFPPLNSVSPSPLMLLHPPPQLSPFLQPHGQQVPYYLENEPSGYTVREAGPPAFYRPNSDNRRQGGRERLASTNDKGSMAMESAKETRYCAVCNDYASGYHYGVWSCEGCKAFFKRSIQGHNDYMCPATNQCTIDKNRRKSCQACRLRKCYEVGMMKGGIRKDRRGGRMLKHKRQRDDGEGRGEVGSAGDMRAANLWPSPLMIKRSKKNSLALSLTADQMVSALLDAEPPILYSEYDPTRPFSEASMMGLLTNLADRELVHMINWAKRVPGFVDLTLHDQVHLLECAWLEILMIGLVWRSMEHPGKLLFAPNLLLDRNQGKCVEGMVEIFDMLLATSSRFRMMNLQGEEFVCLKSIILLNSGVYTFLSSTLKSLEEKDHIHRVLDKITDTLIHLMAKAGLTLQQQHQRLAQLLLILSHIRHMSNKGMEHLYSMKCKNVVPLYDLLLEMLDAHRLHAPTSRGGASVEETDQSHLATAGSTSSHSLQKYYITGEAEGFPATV
Sequence of Signal transducer and activator of transcription 3 (Homo sapiens) (P40763 whole entry, looked up): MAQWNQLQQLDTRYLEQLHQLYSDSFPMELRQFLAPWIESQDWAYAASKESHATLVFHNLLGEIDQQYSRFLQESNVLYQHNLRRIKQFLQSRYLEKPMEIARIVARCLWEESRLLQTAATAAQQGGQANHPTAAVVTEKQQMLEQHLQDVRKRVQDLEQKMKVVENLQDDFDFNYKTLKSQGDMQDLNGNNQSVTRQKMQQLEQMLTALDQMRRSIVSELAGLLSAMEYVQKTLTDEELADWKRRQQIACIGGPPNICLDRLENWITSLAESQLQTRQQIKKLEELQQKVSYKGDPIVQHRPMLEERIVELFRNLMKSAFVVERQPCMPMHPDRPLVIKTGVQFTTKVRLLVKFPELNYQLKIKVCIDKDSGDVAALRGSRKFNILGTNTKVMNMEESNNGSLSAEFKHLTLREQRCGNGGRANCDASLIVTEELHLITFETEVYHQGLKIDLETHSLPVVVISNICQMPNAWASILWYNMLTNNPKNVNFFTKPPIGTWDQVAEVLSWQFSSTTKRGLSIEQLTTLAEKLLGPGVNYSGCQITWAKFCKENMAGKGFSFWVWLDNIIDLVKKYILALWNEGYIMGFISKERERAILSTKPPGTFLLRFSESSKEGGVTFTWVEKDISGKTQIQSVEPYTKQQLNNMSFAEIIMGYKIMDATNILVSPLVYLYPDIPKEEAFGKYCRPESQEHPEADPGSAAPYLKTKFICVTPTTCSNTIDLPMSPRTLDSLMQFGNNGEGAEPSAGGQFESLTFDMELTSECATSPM
Sequence of Glucocorticoid receptor (Homo sapiens) (P04150 whole entry, looked up): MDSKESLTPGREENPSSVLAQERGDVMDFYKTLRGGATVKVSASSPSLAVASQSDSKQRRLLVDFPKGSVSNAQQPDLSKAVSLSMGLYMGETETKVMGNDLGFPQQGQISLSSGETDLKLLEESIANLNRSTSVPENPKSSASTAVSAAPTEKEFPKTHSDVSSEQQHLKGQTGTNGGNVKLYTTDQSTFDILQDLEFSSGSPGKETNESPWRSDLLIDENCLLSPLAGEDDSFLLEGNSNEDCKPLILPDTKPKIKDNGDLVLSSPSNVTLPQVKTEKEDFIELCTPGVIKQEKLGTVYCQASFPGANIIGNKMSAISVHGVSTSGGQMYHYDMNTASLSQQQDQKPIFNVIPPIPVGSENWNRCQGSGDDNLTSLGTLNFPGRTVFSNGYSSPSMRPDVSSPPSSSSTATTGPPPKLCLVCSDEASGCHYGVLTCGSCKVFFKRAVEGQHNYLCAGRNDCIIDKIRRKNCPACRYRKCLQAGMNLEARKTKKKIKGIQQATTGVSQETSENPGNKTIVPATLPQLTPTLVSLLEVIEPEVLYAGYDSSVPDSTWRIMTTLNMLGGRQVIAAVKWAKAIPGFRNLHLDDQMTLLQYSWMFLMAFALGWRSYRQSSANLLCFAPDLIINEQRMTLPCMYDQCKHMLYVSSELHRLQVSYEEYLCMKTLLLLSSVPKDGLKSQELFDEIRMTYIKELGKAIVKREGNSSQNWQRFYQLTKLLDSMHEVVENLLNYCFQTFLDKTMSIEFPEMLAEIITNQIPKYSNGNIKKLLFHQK
Sequence of Transcription factor Sp1 (Homo sapiens) (P08047 whole entry, looked up, the tested form may be a part): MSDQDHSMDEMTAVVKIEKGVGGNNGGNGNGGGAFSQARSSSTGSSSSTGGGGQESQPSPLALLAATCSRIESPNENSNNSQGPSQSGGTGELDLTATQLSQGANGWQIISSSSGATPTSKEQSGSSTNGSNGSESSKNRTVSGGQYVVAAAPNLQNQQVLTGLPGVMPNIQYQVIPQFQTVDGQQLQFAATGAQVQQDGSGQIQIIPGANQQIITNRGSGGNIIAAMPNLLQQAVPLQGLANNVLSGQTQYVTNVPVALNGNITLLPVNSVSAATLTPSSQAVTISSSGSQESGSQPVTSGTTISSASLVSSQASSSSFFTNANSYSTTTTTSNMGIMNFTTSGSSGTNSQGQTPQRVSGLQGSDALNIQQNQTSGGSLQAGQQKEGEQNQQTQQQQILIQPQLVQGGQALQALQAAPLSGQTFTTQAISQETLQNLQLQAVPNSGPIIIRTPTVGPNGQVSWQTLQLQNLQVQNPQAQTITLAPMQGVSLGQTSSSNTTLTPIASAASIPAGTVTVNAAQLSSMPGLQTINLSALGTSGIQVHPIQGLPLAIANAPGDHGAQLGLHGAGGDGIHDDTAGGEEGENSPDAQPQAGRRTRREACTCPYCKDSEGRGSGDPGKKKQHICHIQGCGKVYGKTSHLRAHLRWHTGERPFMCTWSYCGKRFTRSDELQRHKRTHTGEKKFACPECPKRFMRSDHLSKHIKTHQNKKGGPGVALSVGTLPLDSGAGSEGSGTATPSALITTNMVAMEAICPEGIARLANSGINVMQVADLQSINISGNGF
Sequence of Bile acid receptor (Homo sapiens) (Q96RI1 whole entry, looked up, the tested form may be a part): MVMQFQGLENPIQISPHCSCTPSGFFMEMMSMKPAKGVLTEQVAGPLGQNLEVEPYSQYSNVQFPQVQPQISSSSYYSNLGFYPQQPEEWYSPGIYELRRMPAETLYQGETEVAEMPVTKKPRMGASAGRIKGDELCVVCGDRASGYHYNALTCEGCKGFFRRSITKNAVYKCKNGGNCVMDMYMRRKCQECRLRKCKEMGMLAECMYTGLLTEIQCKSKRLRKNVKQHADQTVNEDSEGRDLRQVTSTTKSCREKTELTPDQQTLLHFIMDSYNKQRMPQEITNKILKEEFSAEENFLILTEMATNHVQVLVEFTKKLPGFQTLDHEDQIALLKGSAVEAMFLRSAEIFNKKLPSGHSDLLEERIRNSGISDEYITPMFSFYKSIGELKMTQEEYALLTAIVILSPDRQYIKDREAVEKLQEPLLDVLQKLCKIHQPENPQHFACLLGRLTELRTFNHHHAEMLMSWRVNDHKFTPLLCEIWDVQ
Sequence of Steroid hormone receptor ERR1 (Homo sapiens) (P11474 whole entry, looked up, the tested form may be a part): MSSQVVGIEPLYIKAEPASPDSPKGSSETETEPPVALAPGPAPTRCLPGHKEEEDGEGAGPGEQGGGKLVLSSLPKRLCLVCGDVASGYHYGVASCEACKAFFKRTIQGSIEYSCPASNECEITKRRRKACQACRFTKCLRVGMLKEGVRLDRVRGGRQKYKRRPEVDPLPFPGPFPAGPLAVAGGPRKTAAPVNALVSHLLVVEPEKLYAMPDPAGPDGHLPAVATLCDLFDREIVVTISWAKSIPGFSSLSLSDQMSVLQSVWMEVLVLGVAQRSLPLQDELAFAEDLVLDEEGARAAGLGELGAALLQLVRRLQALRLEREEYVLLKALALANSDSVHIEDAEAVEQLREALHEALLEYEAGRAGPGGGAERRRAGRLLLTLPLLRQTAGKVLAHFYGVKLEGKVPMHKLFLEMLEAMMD
Sequence of Estrogen-related receptor gamma (Homo sapiens) (P62508 whole entry, looked up, the tested form may be a part): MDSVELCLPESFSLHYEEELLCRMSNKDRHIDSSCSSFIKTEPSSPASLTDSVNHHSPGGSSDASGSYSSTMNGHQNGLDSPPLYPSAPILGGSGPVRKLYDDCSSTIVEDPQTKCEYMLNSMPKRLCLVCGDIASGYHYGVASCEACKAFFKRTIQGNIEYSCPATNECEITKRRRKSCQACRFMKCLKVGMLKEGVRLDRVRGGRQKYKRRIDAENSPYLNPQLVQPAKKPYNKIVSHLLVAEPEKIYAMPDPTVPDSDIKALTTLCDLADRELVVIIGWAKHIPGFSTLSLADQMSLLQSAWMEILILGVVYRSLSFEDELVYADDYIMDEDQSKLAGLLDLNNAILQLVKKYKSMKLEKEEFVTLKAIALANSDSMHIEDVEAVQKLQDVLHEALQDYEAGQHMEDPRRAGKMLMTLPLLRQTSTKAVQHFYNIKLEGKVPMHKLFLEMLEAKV
Sequence of Oxysterols receptor LXR-alpha (Homo sapiens) (Q13133 whole entry, looked up, the tested form may be a part): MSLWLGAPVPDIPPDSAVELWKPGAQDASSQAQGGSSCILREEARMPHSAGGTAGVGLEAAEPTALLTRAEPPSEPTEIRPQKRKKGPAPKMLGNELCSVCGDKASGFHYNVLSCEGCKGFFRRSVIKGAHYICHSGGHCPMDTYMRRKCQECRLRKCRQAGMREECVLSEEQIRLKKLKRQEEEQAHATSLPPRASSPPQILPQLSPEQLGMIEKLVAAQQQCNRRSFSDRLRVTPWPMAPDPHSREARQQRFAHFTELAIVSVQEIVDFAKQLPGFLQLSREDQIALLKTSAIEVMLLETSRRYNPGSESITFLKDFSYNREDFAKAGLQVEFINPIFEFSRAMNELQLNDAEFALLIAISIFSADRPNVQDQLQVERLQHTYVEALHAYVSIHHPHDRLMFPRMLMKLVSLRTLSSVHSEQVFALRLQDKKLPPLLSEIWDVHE

CC(C)C(C)(N)C#N (stereo not drawn)
not listed: [13] | [14] | [15] | [16] | [17] | [18] | [19]
inactive: all other assays above

CN(C)[C@@H]1C(=O)C(C(N)=O)=C(O)[C@@]2(O)C(=O)C3=C(O)c4c(O)ccc(Cl)c4[C@@](C)(O)[C@H]3C[C@@H]12
not listed: [10] | [11] | [14] | [15] | [16] | [17] | [18] | [19]
inactive: all other assays above

Cc1cc(C(C)(C)c2ccc(O)c(C)c2)ccc1O
inactive: [2] | [5] | [7] | [8] | [14] | [11]
active: [1] 50 µM | [3] 30.3 µM | [4] 93.9 µM | [6] 41.3 µM | [9] 13.7 µM | [13] 36.4 µM | [12] 4.72 µM

CCN(CCO)CCO
not listed: [10] | [12] | [14] | [16] | [17] | [18] | [19]
inactive: all other assays above

COc1nn(C(=O)NS(=O)(=O)c2ccccc2OC(F)(F)F)c(=O)n1C
not listed: [10] | [11] | [14] | [17] | [18] | [19]
inactive: all other assays above

CCOP(=O)(OCC)SCCSCC
not listed: [9] | [10] | [11] | [12] | [15] | [18] | [19]
inactive: all other assays above

C=CC(=O)OCC(COC(=O)C=C)(COC(=O)C=C)COC(=O)C=C
active: [2] 8.41 µM | [6] 8.6 µM | [13] 8.13 µM | [18] 100 µM
not listed: [9] | [10] | [11] | [15] | [16] | [19]
inactive: all other assays above

O=S1(=O)OC(c2cc(Br)c(O)c(Br)c2)(c2cc(Br)c(O)c(Br)c2)c2ccccc21
active: [6] 121 µM
not listed: [10] | [11] | [14] | [15] | [16] | [18] | [19]
inactive: all other assays above

CCCSP(=S)(OCC)Oc1ccc(SC)cc1 (stereo not drawn)
active: [8] 100 µM | [17] 4.92 µM
not listed: [9] | [11] | [14] | [15] | [16]
inactive: all other assays above

CCOC(=O)c1ccccc1S(=O)(=O)NC(=O)Nc1nc(Cl)cc(OC)n1
not listed: [10] | [12] | [14] | [15] | [16] | [17] | [18] | [19]
inactive: all other assays above

Reference: PubChem BioAssay (EPA / NIEHS)
